Holding throughout (set-up): scale not given: direction of the effect not stated beside the values
In experiment [1] the target is Protein translocase subunit SecA (Escherichia coli (strain K12)) (UniProt P10408). The experiment in a line: Assay to Identify E. coli SecA ATPase Inhibitors. The format is functional. The conditions noted are these: 30 µM.
In experiment [2] the target is T1, Ubiquitin-activating enzyme e1, putative (Leishmania donovani (strain BPK282A1)) (UniProt E9BSI1).
T1 sequence (whole entry): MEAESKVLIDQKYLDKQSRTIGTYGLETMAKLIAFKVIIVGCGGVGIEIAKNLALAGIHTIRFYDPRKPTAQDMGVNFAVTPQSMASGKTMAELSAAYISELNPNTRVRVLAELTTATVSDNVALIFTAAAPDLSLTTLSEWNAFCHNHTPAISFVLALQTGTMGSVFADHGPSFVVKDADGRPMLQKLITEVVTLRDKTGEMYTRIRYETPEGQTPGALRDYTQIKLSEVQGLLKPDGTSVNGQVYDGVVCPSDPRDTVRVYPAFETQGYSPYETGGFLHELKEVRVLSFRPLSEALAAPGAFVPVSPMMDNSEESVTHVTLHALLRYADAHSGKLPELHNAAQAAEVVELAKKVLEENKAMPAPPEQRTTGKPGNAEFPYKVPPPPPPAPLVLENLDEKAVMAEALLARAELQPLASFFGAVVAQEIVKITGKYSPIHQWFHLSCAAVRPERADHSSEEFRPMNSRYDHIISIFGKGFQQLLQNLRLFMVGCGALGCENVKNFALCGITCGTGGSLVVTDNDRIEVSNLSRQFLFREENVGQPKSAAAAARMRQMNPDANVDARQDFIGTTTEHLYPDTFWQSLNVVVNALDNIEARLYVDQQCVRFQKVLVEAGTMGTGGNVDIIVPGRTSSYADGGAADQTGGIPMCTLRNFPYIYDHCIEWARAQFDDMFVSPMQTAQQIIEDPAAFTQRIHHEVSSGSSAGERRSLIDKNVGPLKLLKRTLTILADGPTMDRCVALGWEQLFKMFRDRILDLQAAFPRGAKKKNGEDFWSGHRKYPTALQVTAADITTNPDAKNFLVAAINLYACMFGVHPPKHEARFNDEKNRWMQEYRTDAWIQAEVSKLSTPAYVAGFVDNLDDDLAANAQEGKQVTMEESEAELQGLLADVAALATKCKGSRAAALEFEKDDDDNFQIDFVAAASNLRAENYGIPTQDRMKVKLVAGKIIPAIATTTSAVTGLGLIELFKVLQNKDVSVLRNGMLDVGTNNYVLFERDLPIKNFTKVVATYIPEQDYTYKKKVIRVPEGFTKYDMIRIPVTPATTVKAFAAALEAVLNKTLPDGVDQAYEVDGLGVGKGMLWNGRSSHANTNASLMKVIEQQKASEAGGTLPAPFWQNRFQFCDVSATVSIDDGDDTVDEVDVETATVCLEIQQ
The experiment in a line: Leishmania donovani Ubiquitin Activating Enzyme (LdE1). The format is functional. The conditions noted are these: 30 µM.

The target of experiment [3] is AMP-activated protein kinase, AMPK (Homo sapiens) (UniProt P54646+O43741+P54619+Q9UGJ0+Q9Y478+Q13131+Q9UGI9). The experiment can be described thus: AMP-dependent Kinase enzyme assay. An in vitro enzyme assay that detects ADP turnover that is directly proportional to AMPK activity. This uses naive AMPK that is activated during the assay with MK-8722. Type of experiment: functional. Particulars: 30 µM.

The target of experiment [4] is Sialic acid-binding Ig-like lectin 9 (Homo sapiens) (UniProt Q9Y336). The experiment in a line: Hs-Siglec9 ALPHAscreen SOP 20170721. The conditions noted are these: 10 µM. On the technique in general: In Alpha technology, singlet oxygen from a donor bead excites a nearby acceptor bead.
For another experiment, the system named is Trypanosoma cruzi. The experiment in a line: Trypanosoma cruzi phosphomannomutase and mannose-1-phosphate guanylyltransferase assay. Type of experiment: functional. Particulars: 10 µM.
Experiment [5] addresses T2, Arginase-2, mitochondrial (Homo sapiens) (UniProt P78540).
T2 sequence (whole entry): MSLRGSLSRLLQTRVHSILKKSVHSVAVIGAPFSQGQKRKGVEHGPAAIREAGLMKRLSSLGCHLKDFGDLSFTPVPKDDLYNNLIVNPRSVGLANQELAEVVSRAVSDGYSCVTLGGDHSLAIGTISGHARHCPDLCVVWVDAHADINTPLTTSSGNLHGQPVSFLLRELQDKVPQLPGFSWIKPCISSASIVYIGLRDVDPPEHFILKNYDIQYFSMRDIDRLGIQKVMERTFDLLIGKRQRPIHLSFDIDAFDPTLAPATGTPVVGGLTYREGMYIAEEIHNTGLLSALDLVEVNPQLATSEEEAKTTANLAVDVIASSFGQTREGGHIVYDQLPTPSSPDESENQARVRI
The experiment can be described thus: in vitro enzyme assay to detect the production of urea directly proportional to the activity of Arginase II. Note: in the data most compounds retested in dose-response had high values. Type of experiment: functional. The conditions noted are these: 33.3 µM.

In experiment [6] the target is T3, Proteasome subunit beta (Trypanosoma cruzi) (UniProt O96673).
T3 sequence (whole entry): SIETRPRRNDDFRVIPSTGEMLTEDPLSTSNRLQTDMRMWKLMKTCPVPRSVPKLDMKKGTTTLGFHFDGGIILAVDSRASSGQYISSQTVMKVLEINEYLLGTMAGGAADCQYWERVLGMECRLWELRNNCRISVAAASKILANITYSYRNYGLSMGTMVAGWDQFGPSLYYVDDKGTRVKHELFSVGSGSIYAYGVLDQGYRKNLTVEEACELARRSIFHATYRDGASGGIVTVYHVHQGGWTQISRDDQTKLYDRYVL
The experiment can be described thus: Trypanosoma cruzi proteasome chymotrypsin-like activity (TcProtChymo) assay. Note: in the data most compounds retested in dose-response had high values. Type of experiment: functional. Particulars: 9.37 µM.

Another experiment is filed under the species Homo sapiens. The experiment in a line: To identify inhibition of the IFN signalling (Jak-Stat) pathway via expression of an eGFP reporter gene under the control of an IFN-stimulated response element (ISRE) containing MxA promoter. The conditions noted are these: 30 µM. The format is functional. For orientation: Reporter assays use an easily measured gene product as a stand-in for the process of interest.

The target of experiment [7] is T4, Tyrosyl-tRNA synthetase, putative (Trypanosoma cruzi (strain CL Brener)) (UniProt Q4DSP6).
T4 sequence (whole entry): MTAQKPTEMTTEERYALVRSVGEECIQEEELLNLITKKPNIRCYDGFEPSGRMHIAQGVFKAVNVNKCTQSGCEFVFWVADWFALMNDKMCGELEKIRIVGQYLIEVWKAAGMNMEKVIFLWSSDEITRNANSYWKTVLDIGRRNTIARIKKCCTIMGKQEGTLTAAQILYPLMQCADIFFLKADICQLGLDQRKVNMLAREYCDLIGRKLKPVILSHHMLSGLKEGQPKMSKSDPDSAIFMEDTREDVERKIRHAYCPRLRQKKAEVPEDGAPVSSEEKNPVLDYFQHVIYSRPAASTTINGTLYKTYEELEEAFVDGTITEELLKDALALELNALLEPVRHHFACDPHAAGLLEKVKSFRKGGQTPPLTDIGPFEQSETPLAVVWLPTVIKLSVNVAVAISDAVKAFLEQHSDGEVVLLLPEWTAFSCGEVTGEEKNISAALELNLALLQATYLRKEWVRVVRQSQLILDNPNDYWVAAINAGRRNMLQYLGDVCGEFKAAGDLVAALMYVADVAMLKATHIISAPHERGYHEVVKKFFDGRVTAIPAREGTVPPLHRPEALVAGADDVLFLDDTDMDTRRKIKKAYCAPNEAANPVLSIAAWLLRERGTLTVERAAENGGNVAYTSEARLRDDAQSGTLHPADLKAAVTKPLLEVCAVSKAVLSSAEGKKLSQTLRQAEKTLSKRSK
The experiment in a line: Trypanosoma cruzi tyrosyl tRNA synthetase (TcYRS) _High Tyrosine SOP. Note: in the data most compounds retested in dose-response had high values. Particulars: 30 µM. The format is functional.

The target in experiment [8] is T4, Tyrosyl-tRNA synthetase, putative (Trypanosoma cruzi (strain CL Brener)). The experiment in a line: Trypanosoma cruzi tyrosyl tRNA synthetase (TcYRS) SOP. Type of experiment: functional. The conditions noted are these: 30 µM.
In experiment [9] the target is Chromo domain-containing protein 1 (Saccharomyces cerevisiae (strain ATCC 204508 / S288c) (Baker's yeast)) (UniProt P32657). The experiment can be described thus: ScCHD-1 Enzyme Inhibition Assay. Note: in the data most compounds retested in dose-response had high values. The format is functional. Particulars: 30 µM.

For some assays here: Potency and affinity values are given separately.

Drawing on ChEMBL document CHEMBL3988442, “University of Dundee, Small-Polar-MMV Screening Library” (2021), this text covers Percent Effect for ten molecules.

Chromo domain-containing protein 1 (Saccharomyces cerevisiae (strain ATCC 204508 / S288c) (Baker's yeast)), sequence (P32657 whole entry, the tested form may be a part): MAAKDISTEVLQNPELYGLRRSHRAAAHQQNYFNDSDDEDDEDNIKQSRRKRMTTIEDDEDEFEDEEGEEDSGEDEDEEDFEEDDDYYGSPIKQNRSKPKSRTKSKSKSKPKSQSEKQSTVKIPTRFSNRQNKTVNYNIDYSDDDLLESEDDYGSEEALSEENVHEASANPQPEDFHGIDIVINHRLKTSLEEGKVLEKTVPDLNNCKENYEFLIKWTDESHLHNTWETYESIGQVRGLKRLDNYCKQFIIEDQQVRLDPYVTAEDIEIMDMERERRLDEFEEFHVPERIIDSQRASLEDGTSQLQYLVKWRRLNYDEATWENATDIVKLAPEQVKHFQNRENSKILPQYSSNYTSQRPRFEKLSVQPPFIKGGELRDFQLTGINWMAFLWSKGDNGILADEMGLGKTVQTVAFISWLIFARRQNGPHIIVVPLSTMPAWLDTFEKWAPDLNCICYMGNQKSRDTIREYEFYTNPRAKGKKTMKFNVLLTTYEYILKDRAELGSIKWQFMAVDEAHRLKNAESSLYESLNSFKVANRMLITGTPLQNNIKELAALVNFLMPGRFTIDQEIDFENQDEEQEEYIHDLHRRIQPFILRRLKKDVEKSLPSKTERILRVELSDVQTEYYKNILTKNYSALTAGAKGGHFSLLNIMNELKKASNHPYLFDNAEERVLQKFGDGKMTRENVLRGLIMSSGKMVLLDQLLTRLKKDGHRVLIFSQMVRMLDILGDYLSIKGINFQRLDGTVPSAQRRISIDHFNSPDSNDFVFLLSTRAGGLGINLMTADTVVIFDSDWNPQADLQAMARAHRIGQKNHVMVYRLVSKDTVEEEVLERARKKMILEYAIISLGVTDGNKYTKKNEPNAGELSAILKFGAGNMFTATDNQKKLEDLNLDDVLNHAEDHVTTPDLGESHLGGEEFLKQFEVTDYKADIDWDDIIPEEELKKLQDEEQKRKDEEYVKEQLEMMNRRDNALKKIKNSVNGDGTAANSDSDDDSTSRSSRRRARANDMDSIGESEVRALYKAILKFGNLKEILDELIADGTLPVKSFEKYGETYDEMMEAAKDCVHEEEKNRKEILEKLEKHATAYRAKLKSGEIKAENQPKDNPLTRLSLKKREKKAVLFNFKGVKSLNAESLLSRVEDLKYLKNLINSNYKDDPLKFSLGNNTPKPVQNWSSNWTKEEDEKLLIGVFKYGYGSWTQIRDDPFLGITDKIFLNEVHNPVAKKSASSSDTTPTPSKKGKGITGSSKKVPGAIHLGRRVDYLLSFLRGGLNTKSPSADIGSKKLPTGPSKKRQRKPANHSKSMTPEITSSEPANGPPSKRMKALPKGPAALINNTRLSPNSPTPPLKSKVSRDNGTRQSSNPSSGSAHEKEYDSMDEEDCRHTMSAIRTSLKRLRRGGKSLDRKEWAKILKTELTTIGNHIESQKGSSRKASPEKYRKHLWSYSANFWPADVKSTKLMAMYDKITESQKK
Sialic acid-binding Ig-like lectin 9 (Homo sapiens), sequence (Q9Y336 whole entry): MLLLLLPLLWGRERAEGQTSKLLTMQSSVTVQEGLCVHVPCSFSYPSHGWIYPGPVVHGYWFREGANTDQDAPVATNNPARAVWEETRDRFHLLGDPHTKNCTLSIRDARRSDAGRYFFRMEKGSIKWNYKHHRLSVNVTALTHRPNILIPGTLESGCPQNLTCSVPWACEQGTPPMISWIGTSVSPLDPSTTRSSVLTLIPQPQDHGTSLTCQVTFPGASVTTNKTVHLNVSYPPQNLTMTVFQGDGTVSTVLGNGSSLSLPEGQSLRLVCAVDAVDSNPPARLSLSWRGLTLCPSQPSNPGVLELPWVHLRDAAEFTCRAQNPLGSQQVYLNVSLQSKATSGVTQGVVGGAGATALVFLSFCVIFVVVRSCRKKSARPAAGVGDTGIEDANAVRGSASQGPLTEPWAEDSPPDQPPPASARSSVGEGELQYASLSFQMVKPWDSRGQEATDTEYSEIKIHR
Protein translocase subunit SecA (Escherichia coli (strain K12)), sequence (P10408 whole entry): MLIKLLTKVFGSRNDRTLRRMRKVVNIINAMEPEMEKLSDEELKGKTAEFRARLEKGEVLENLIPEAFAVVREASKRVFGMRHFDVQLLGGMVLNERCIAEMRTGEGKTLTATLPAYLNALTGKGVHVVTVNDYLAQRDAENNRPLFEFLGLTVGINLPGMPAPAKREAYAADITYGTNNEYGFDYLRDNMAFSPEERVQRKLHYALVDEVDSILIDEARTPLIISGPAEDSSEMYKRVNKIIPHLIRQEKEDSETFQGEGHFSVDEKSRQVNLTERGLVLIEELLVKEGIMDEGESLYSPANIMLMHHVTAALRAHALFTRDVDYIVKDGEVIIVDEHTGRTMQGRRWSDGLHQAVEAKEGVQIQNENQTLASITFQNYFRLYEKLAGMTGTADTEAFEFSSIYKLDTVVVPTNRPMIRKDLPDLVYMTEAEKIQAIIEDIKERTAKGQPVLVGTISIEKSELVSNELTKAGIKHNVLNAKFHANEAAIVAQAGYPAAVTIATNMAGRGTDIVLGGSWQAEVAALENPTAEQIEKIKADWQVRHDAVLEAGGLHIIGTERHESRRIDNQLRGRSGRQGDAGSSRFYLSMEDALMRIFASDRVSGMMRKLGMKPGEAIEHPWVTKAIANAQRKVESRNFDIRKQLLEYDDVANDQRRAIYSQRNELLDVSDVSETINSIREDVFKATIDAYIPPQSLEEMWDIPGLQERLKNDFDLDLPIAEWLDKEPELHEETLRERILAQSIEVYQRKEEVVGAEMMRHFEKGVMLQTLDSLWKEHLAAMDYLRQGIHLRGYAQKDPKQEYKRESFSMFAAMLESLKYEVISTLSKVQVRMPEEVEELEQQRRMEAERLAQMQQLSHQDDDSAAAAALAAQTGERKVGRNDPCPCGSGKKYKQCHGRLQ

As for `Cc1noc2nc(C3CCN(Cc4ccncc4)CC3)cc(C(F)F)c12`, the Percent Effect in experiment [1] was -9.38%; in experiment [2], 1.35%; in [3], 1.21%; in experiment [4] it was -1.72%; in the experiment on Trypanosoma cruzi it was -0.79%; in [5], -4.41%. The Percent Effect is -4.99% in experiment [6]; 39.2% in the experiment filed under Homo sapiens; 2.15% in experiment [7]; -1.3% in experiment [8]; -4.82% in experiment [9].

In the case of `CSc1ncccc1C(=O)N1C[C@H]2CC[C@@H]1CN(c1ncccn1)C2`, the Percent Effect is -4.71% in experiment [1]; 7.79% in experiment [2]; 4.3% in experiment [3]; 12.7% in [4]; 1.87% in the experiment on Trypanosoma cruzi; -31.7% in [5]. Also, the Percent Effect in [6] was 6.82%; in the experiment listed under Homo sapiens, -0.196%; in experiment [7], 7.53%; in experiment [8], 11.1%; in experiment [9], -5.74%.

As for `COCC(=O)N1CCC2(CC1)COCCN2CCN(C)C`, the Percent Effect in [1] is 0.864%; in experiment [2], -5.33%; in experiment [3] it was -0.00705%; in [4], 4.73%; in the experiment on Trypanosoma cruzi, -1.93%; in experiment [5] it was -50%. Further, the Percent Effect is 0.342% in experiment [6]; -11.3% in the experiment filed under Homo sapiens; 3.12% in experiment [7]; -5% in [8]; 0.531% in experiment [9].

Consider `CC(NC(=O)c1cccs1)C(=O)NCc1cccnc1N1CCCCC1` (stereo not given), for which the Percent Effect in [1] is -5.05%; in experiment [2] it was 15.6%; in experiment [3] it was 4.11%; in [4], 3.01%; in the experiment on Trypanosoma cruzi it was -3.93%; in experiment [5], 0.712%. Besides, the Percent Effect was 9.46% in [6]; 10.2% in the experiment listed under Homo sapiens; 1.94% in experiment [7]; 7.32% in [8]; -4.16% in experiment [9].

Take `O=C(COc1ccc(C(F)(F)F)cc1)NS(=O)(=O)c1cccnc1`: the Percent Effect in experiment [1] is -0.269%; in experiment [2] it was 0%; in experiment [3], 4.15%; in [4], -3.63%; in the experiment on Trypanosoma cruzi it was -1.5%; in [5], 0.383%. The Percent Effect in experiment [6] was 3.84%; in the experiment filed under Homo sapiens it was -6.19%; in [7], -1.47%; in experiment [8], -4.88%; in experiment [9], 4.47%.

Consider `Cc1cnc(CN(Cc2ccccc2)CC(O)c2cccs2)cn1` (stereo not given), for which the Percent Effect in experiment [1] is 0.271%; in experiment [2] it was 5.41%; in experiment [3] it was -2.24%; in [4], 20.3%; in the experiment on Trypanosoma cruzi, 6.35%; in experiment [5], 41.9%. Also, the Percent Effect in experiment [6] was 0.772%; in the experiment filed under Homo sapiens, 5.39%; in experiment [7], -3.23%; in experiment [8], 6.17%; in experiment [9], -11.6%.

For the molecule `CC(C)c1ncc(CN2C[C@@H](CN3CCC(CO)CC3)[C@@H](CO)C2)cn1`, the Percent Effect in experiment [1] was -3.44%; in experiment [2], 8%; in experiment [3], -6.42%; in experiment [4], 4.65%; with Trypanosoma cruzi, 3.02%; in experiment [5] it was 1.56%. Further, the Percent Effect in experiment [6] was 19.7%; in the experiment filed under Homo sapiens, 10.9%; in [7], 3.83%; in [8], 11.1%; in experiment [9], -4.15%.

On to `Cc1csc(CNC(=O)NCC(O)c2cccc(Cl)c2)n1` (stereo not given), for which the Percent Effect in [1] was -1.7%; in experiment [2], 8.11%; in experiment [3], -4.44%; in experiment [4] it was 1.18%; in the experiment on Trypanosoma cruzi, 3.48%; in experiment [5], -2.38%. Further, the Percent Effect in experiment [6] was 20.5%; in the experiment filed under Homo sapiens, 24.4%; in experiment [7], 3.7%; in experiment [8], 12.2%; in experiment [9], -0.155%.

With `Cc1ccc(CN2CC[C@H]3OCC[C@@H](c4nc(C)no4)[C@H]3C2)cc1`, the Percent Effect was -4.22% in experiment [1]; 5.41% in experiment [2]; 2.69% in experiment [3]; -2.48% in [4]; 7.14% in the experiment with Trypanosoma cruzi; -4.14% in experiment [5]. For the same molecule, the Percent Effect is 15.3% in experiment [6]; -21.7% in the experiment filed under Homo sapiens; 0% in [7]; 10.3% in [8]; 0.212% in experiment [9].

Consider `CN(C)CC1CSCCCN1C(=O)Nc1ccc(C(C)(C)C)cc1` (stereo not given), for which the Percent Effect in experiment [1] is -1.39%; in experiment [2] it was 5.2%; in experiment [3], 3.67%; in experiment [4], 12.9%; in the experiment on Trypanosoma cruzi, -9.96%; in experiment [5], -5.81%. Besides, the Percent Effect in [6] is 1.57%; in the experiment listed under Homo sapiens, 13.1%; in experiment [7], 4.23%; in experiment [8], 8.97%; in [9], -4.09%.
